Source: PubChem BioAssay (National Center for Advancing Translational Sciences (NCATS))
Rows were chosen to be rich in hits. Some 8% of all compounds tested hit in one or more screens of this group.
LASV entry inh = Lassa virus entry inhibition; 300,000 compounds, 1.2% hits; Lassa virus pseudotype entry inhibition, cell reporter; Potency, µM (doses to about 37.9 µM), for the others: top-dose activity change, negative = inhibition, most hits filed as inhibitors; calls by dose curve; tested in HEK293 cells; also: potency is read from the fitted curve at half-maximal effect; % is scaled to controls: 0 for no effect and ±100 for the full control effect; nearly all actives have a fitted effect of over 50% in size
SARS PLP yeast = inhibitors of SARS-CoV papain-like protease in yeast; S. cerevisiae expressing SARS-CoV PLpro, growth rescue; Potency, µM (doses to about 32.9 µM), for the others: at the top dose activity, positive = growth rescue, hits mostly activators; 330,000 compounds, 0.19% hits; AID 485353; calls by dose curve; also: potency is read from the fitted curve at half-maximal effect; 0% is about no effect; nearly all actives have a fitted effect of over 55% in size
FMDV antiviral = antivirals against foot and mouth disease virus; FMDV antiviral cell-based qHTS; AID 1159524; Potency, µM (top dose mostly 57.9 µM), without a hit: at the highest dose activity change, negative = inhibition, actives largely listed as inhibitors; 410,000 compounds, 1.2% hits; calls by dose curve; tested in HEK293T cells; also: read-out not given here; potency is read from the fitted curve at half-maximal effect; % is scaled to controls: 0 for no effect and ±100 for the full control effect; nearly all actives have a fitted effect of over 45% in size
Marburg entry inh = Marburg virus entry inhibition; Marburg virus pseudotyped entry inhibition, cell reporter; Potency, µM (series often up to 37.8 µM), for the others: at the highest dose activity change, negative = inhibition, actives largely listed as inhibitors; 300,000 compounds, 1.8% hits; calls by dose curve; tested in HEK293 cells; also: potency is read from the fitted curve at half-maximal effect; % is scaled to controls: 0 for no effect and ±100 for the full control effect
HCV inh = HCV inhibition; 340,000 compounds, 3.4% hits; Potency, µM (series often up to 41.8 µM), for inactives: at the top dose activity change, negative = inhibition, usual class: inhibitors; Huh7.5.1 HCVcc-Cre infection, luciferase reporter, 44 h; active = well fitted inhibition curve with a large enough effect; inconclusive = small, poorly fitted or top-dose-only effect, or another doubt; inactive = no such curve, though single readings can be large or run the other way; also: potency is read from the fitted curve at half-maximal effect; % is scaled to controls: 0 for no effect and ±100 for the full control effect
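Whole-lifecycle infectious HCVcc-Cre system; cells 1,000/well, compound then virus (~0.5 moi) added 4 h after plating, 44 h culture. Luciferase read 15 sec following 15 min substrate incubation, room temp.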
HCMV inh = human cytomegalovirus inhibition. HFF cells, HCMV-luciferase reporter, 72 h; active compounds read low. activity change, negative = inhibition, % at 57.5 µM. 410,000 compounds, 4.5% hits; in the data active = activity change below about -60%; inconclusive = no clear call, values can overlap the other calls; inactive = above about -39%; also: % is scaled to controls: 0 for no effect and ±100 for the full control effect
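Screen run at 2 compound doses on HFFs infected with reporter HCMV, MOI 1 PFU/cell. Luciferase activity from cell lysates at 72 h post infection gave inhibition relative to buffer-only and Salinomycin wells.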
* = called active by the depositor; ? = inconclusive; · = no result shown; [ ] = another dose, or the depositor's remark.

SMILES | LASV entry inh | SARS PLP yeast | FMDV antiviral | Marburg entry inh | HCV inh | HCMV inh
CCCNc1ccc(-c2nc(-c3ccncc3)no2)cc1[N+](=O)[O-] | 2%[46.1 µM] | · | 25% | 27%[46.1 µM] | · | 5
CC(NC(=O)c1ccccc1)c1nc2ccccc2n1Cc1ccc(Cl)cc1 (centres undefined) | -22%[46.1 µM] | · | -24% | -11%[46.1 µM] | · | -15
Cc1ccc(CN=C(N)Nc2nc(C)cc(C)n2)cc1 | -23% | 1% | -24% | 11µM* | 16µM* | -80*
Cc1cc2c(c(-c3nc4ccccc4s3)c1)OC(CNC(=O)c1occc1C)C2 (centres undefined) | · | · | 14% | · | · | ·
COc1ccc(CCN2C(=O)c3ccccc3NC2c2cc(Cl)c(O)c(OC)c2)cc1 (centres undefined) | 5.6µM* | -3% | -5% | ? | -13% | -20
OC1(C#Cc2c(-c3ccsc3)oc3ccc(N4CCOCC4)cc23)CCCCC1 | · | · | -32% | · | 5.6µM* | 51
C/C(=N\Nc1nc2ccccc2[nH]1)c1ccc([N+](=O)[O-])cc1 | ? | 5% | -19% | -1%[46.1 µM] | 10µM* | -18
CC1C/C(=N/N2C(=O)CSC2=S)CC(C)(C)C1 (centres undefined) | -25% | 1% | -18% | -4%[46.1 µM] | 2% | -70*
CS(=O)(=O)CCNCc1nc(-c2ccc3ncnc(Nc4ccc(OCc5cccc(F)c5)c(Cl)c4)c3c2)cs1 | · | · | 9% | · | · | ·
CC(C)(C)NC(=O)CSc1nc2ccc(NC(=O)CSc3nnc(N)s3)cc2s1 | 3% | 7% | 28µM* | ? | 13µM* | 6
CCCCCn1c(N)c(C(=O)NCCN2CCOCC2)c2nc3ccccc3nc21 | ? | 0% | ? | ? | -5% | -40
Cc1cc(Oc2ccc(-c3ccccc3)cc2)n2ncnc2n1 | 13% | 1% | 40µM* | 21% | 18% | 81
C[C@@H]1COC(=O)[C@H](Cc2ccc(F)cc2)CC/C=C/C[C@@H](CC(=O)N[C@@H](CO)Cc2ccccc2)C(=O)N1 | · | 0% | -13% | · | 3% | 10
C[C@H]1[C@@H](NC(=O)Nc2ccccc2)CC[C@@]23CCCN2C(=O)CCC[C@@H]13 | · | · | · | · | · | 0
Cc1ccc(NC(=O)Nc2ccc([N+](=O)[O-])cc2)nc1 | ? | -2% | 34% | -15%[46.1 µM] | -1% | -70*
COc1ccccc1C(=O)Nc1nc2ccccc2[nH]1 | ? | -16% | 1µM* | ? | -4% | -76*
COc1cc(SC)ccc1C(=O)Nc1nc2ccccc2[nH]1 | ? | -79% | 0.035µM* | ? | -15% | -98*
CCOc1ccccc1N1CCN(C(=S)NCc2ccccc2)CC1 | ? | 1% | 11% | ? | 13% | -88*
Cc1ccc(N2CC(C(=O)Nc3ccc(Br)cc3)CC2=O)cc1 (centres undefined) | -9%[46.1 µM] | · | 3% | · | · | -10
CCC(=O)Nc1nnc(SCC(=O)c2ccc3c(c2)Cc2ccccc2-3)s1 | 6.5µM* | -15% | · | ? | 13% | -19
C=CCNC(=S)Nc1cccc([N+](=O)[O-])c1 | · | 6% | 5% | · | -4% | -90*
CCN1CCN(C(=O)C2=CC(c3ccc(OC)cc3)=NS(=O)(=O)N2C)CC1 | · | 0% | -21% | · | 11% | -64*
COc1ccc(-c2[nH]c(-c3ccccc3)nc2SCC(=O)Nc2ccc3c(c2)OCO3)cc1 | ? | · | -17% | ? | · | -38
Cc1cc(C)cc(C(=O)NC(=S)Nc2ccc(Cc3ccncc3)cc2)c1 | ? | -18% | ? | ? | ? | -74*
Cc1ccc(C(=O)Nc2nc3ccccc3[nH]2)cc1 | ? | -8% | 11µM* | 1.4µM* | 2% | -84*
SMILES | LASV entry inh | SARS PLP yeast | FMDV antiviral | Marburg entry inh | HCV inh | HCMV inh
COc1cc(Cl)c(C)cc1NC(=O)CCn1cnc2onc(-c3ccc(F)cc3)c2c1=O | -9%[46.1 µM] | · | 0% | · | · | -11
CCCCc1nn2c(=O)cc(COC(=O)c3cccc(NC(=O)CCc4ccccc4)c3)nc2s1 | ? | · | -28% | · | · | 86
COc1ccccc1CNc1cc(-c2c(C)noc2C)ncn1 | · | · | 7% | · | · | ·
COC(=O)C1=C(c2cc3ccccc3o2)C[C@@H]2CC[C@H]1N2C(=O)N1CCCCC1 | · | · | ? | · | ? | -17
Cc1nnsc1C(=O)NC1CCCc2c1cnn2-c1cc(F)cc(F)c1 (centres undefined) | -15% | -2% | -15% | -15% | · | 79
Cc1ccc(NC(=O)Nc2cccc([N+](=O)[O-])c2)nc1 | 0% | 1% | 38% | -2%[46.1 µM] | -7% | 13
CCCCN(C)CCCNC(=O)C1CCN(c2nc3ccc(CC)cc3s2)CC1 | ? | · | 6% | ? | · | -108*
C[C@@H](C(=O)NCCc1ccccc1)N1C(=O)N2CCc3c([nH]c4ccccc34)[C@@]2(C)C1=O | · | -24% | -33% | · | 11µM* | -5
c1ccc(-c2nc(NCC3CCCO3)c3ccccc3n2)nc1 (centres undefined) | ? | 0% | -29% | ? | ? | -97*
CS(=O)(=O)c1cccc(-c2nnc(NC(=O)c3ccc4c(c3)OCCO4)o2)c1 | 7%[46.1 µM] | · | -4% | · | · | 18
COc1ccc(C(CNC(=O)COc2ccc(F)cc2Br)N2CCCC2)cc1 (centres undefined) | · | 2% | -24% | 4.5µM* | ? | -61*
Cc1cccc(OCc2nnc(SCC(=O)N3CCN(c4ccccc4)CC3)o2)c1C | -18% | 8% | ? | -29% | -4% | -14
COc1ccc(OCC(O)Cn2c(NCCO)nc3c2c(=O)n(C)c(=O)n3C)cc1 (centres undefined) | -24%[46.1 µM] | · | ? | ? | · | -36
Cc1ccc(C(=O)Nc2cnc3ccccc3c2)cc1 | 5µM* | 2% | 3.5µM* | ? | -14% | -81*
COC(=O)c1ccc(COc2ccc(-c3nn[nH]n3)cc2)cc1 | -19% | -4% | 13% | 15% | 7% | -107*
O=C(c1ccco1)N1CCN(C(=O)c2ccc(COc3ccc(Cl)cc3Cl)o2)CC1 | 13µM* | · | ? | ? | ? | 38
O=C(c1ccc2c(c1)N(Cc1ccc(F)cc1)CCS2)N1CCN(c2ccccc2)CC1 | ? | · | -16% | ? | · | -34
CCCCCOc1ccc(Br)cc1/C(C)=N/NC1=NCCN1 | ? | -41% | ? | 10µM* | 6.3µM* | -92*
CCn1c(COc2c(C)cccc2C)nnc1SCC(=O)N1CCN(c2ccccc2)CC1 | ? | 2% | ? | ? | 35µM* | ?
CC1C/C(=N/N=C2/NC(=O)CS2)CC(C)(C)C1 (centres undefined) | 0% | -6% | -19% | 1%[46.1 µM] | -6% | -12
COc1ccc(C(=O)NCC(c2ccc(N(C)C)cc2)N2CCc3ccccc32)cc1 (centres undefined) | ? | · | -18% | · | · | -71*
CCOc1ccccc1N1CCN(C(=O)c2ccccc2)CC1 | 11% | -3% | -12% | 0% | 7% | -19
Cc1cc(C)n(-c2nc(NCCCN(C)C)c3c4c(sc3n2)CCCC4)n1 | ? | 0% | 19% | ? | ? | -98*
CC1=C(C(=O)Nc2ccccc2)C(c2ccco2)C(C#N)=C(SCC(=O)Nc2cccc(C)c2C)N1 (centres undefined) | 10% | 4% | · | ? | ? | -10
O=C(c1ccc2c(c1)N(Cc1ccccc1)C(=O)c1ccccc1S2(=O)=O)N1CCc2ccccc21 | -22%[46.1 µM] | · | 19% | ? | · | 39
N#Cc1c(N)n(CCNC(=O)c2cccs2)c2nc3ccccc3nc12 | -13% | 1% | -12% | -2% | 9% | -34
